Data as given in PubChem BioAssay (EPA / NIEHS).
Active and inactive are the calls of the source. Rule for the calls: active = hit-call score of the fitted dose curve at least 0.9, where 1 is the maximum; inactive = score below 0.9.

Read-out: Cyclin Dependent Kinase Inhibitor 1A (CDKN1A), CDKN1A (gene 1026)
Assay: LTEA_HepaRG_CDKN1A: Life Technologies and Expression Analysis (LTEA) Assay for Cyclin Dependent Kinase Inhibitor 1A (CDKN1A) using HepaRG (AID 2283450)
Conditions: mRNA level, 48 h; actives raise or lower the signal
Method: LTEA_HepaRG is a cell based, multiplexed-readout assay that uses HepaRG, a human liver cell line, with measurements taken at 48 hours after chemical dosing on a 96-well plate.LTEA_HepaRG_CDKN1A is one of 102 assay component(s) measured in the LTEA HepaRG cell culture assay. It is a marker of Cell proliferation, survival, death.Data from the assay component LTEA_HepaRG_CDKN1A was analyzed into 1 endpoint. This assay endpoint, LTEA_HepaRG_CDKN1A, was analyzed with bidirectional fitting relative to DMSO as the negative control and baseline of activity. Using a type of inducible reporter, measures of mRNA induction for gain or loss-of-signal activity can be used to understand regulation of transcription factor activity. To generalize the intended target to other relatable targets, this assay endpoint is annotated to the cell cycle intended target family, where the subfamily is Cell proliferation, survival, death.
A total of 1060 chemcials from the ToxCast library were tested in eight-point concentration-response experiments. Cell culture and cytotoxicity assays were conducted at Thermo Fisher Scientific's Custom Services facility (Madison, WI). A single lot of human HepaRG cells (Thermo Fisher Scientific, Frederick, MD) was used for the cell culture experiments. 96-well format collagen type I coated plates of human HepaRG cells were prepared using established methods. Briefly, cryopreserved HepaRG cells were thawed, plated at a density of approximately 100,000 cells/well in HepaRG Thaw, Plate, and General Purpose media (HPRG770, Thermo Fisher Scientific), and incubated for 48 hours. 0.5% DMSO was selected as vehicle control to balance the requisite need of DMSO in HepaRG cultures to maintain differentiation (for example, baseline metabolism, proportions of hepatocytes vs. cholangiocytes), while enabling further hepatic receptor pathway activation (for example, PXR and CAR) in response to chemical exposure. 48 hours after plating, the culture medium was replaced with HepaRG Serum-Free Incudtion Media. Cells were exposed to each test chemical in duplicate and maintained in CO2 incubators for another 48 hours. Chemical plates were thawed to room temperature and 200x concentrations of treatment groups were prepared. 8-point conentration-reponse curves were made with the highest exposure at 100 uM, followed by half-log dilutions, all in 0.5% DMSO. Each test plate contained variouse controls, induction positive controls (1mM phenobarbital), cytotoxicity positive controls ([…] aflatoxin B1), vehicle controls (0.5% DMSO), and total lysis controls (0.5% DMSO). Cell morphology images were taken using an Essen IncuCyte FLR automated microscope, with six 96-well plates imaged in about 24 minutes. Images were captured and exported and JPEG files. Spent culture media was transfered to black-well plates for the LDH assay, and remaining media was sorted at -80 C for later use. Cells were treated with RLT buffer and frozen until shipped for gene expression analysis. Total RNA was isolated from the cell suspension in 75 uL of Buffer RLT (Qiagen, Germantown, MD 20874) by Quintiles/Expression Analysis (Durham, NC) using a custom isolation procedure. Total RNA from each plate well was transferred to a preamplification plate. Fluidigm's 96.96 Dynamic ArrayTM (Fluidigm, Amsterdam, the Netherlands) technology was used for gene expression analyses by quantitative reverse transcription polymerase chain reaction (qRT-PCR, performed by Quintiles/Expression Analysis, Durham, NC)89. Standard TaqManTM Assays (Applied Biosystems/ThermoFisher Scientific, Foster City, CA) were used to assess the expression of 93 genes selected based on their selectivity and sensitivity to important hepatic receptors known to be modulated by environmental chemicals; importance in human hepatocyte functionality; and hepatotoxicity. […]

| SMILES | outcome | AC50 |
| --- | --- | --- |
| O=C(O)c1cc(N=Nc2ccc(S(=O)(=O)Nc3ccccn3)cc2)ccc1O | inactive | – |
| CC(C)CC(C)(O)C#CC(C)(O)CC(C)C (stereo not given) | inactive | – |
| CC(C)=CCCC(C)=CC=O | inactive | – |
| CC/C(=C\C(=N/O)C(N)=O)C(C)[N+](=O)[O-] (stereo not given) | inactive | – |
| Cn1cnc([N+](=O)[O-])c1Sc1ncnc2nc[nH]c12 | – | 4.48 µM (active) |
| CC(=O)c1ccc2c(c1)[C@H](NC(=O)c1ccc(F)cc1)[C@@H](O)C(C)(C)O2 | inactive | – |
| CCCCC(CC)COC(=O)CCCCCCCCC(=O)OCC(CC)CCCC (stereo not given) | inactive | – |
| O=C(O)c1cccc(N(Cc2cccnc2)c2ccc(OC(F)F)c(OC(F)F)c2)c1 | inactive | – |
| O=c1n(CC2CO2)c(=O)n(CC2CO2)c(=O)n1CC1CO1 (stereo not given) | – | 58.7 µM (active) |
| Cc1ccc(N)cc1O | inactive | – |
| CN(C)c1ccc(N=NS(=O)(=O)O)cc1 | inactive | – |
| O=P(OC(CCl)CCl)(OC(CCl)CCl)OC(CCl)CCl | – | 90.8 µM (active) |
| C[C@](N)(Cc1ccc(O)c(O)c1)C(=O)O | inactive | – |
| CCCCC(CC)COC(=O)c1ccc(C(=O)OCC(CC)CCCC)cc1 (stereo not given) | inactive | – |
| CC1=CC(=O)CC(C)(C)C1 | inactive | – |
| CCCN(C1CCN(C(=O)C2CCNCC2)CC1)[C@@H]1CCc2ccc(OC)cc2C1 | inactive | – |
| CC(C)(O)c1coc(S(=O)(=O)NC(=O)Nc2c3c(cc4c2CCC4)CCC3)c1 | inactive | – |
| C=CCCCCCCCCC(=O)O | inactive | – |
| CCOc1cccc(-n2cc(C(=O)N3CCN(c4cc(C(=O)O)c5ccccc5c4)CC3)nc2-c2ccc(C)cc2)c1 | inactive | – |
| Nc1nc2ncc(CNc3ccc(C(=O)N[C@@H](CCC(=O)O)C(=O)O)cc3)nc2c(=O)[nH]1 | inactive | – |

| SMILES | outcome | AC50 |
| --- | --- | --- |
| O=C(OC[C@H]1O[C@@H](OC(=O)c2cc(O)c(O)c(OC(=O)c3cc(O)c(O)c(O)c3)c2)[C@H](OC(=O)c2cc(O)c(O)c(OC(=O)c3cc(O)c(O)c(O)c3)c2)[C@@H](OC(=O)c2cc(O)c(O)c(OC(=O)c3cc(O)c(O)c(O)c3)c2)[C@@H]1OC(=O)c1cc(O)c(O)c(OC(=O)c2cc(O)c(O)c(O)c2)c1)c1cc(O)c(O)c(OC(=O)c2cc(O)c(O)c(O)c2)c1 | inactive | – |
| Fc1ccccc1[C@@H](F)COC1CCC(Nc2ncnc3[nH]ncc23)CC1 (stereo not given in full) | – | 31.8 µM (active) |
| CCOCCOCCOCCO | inactive | – |
| CN(C)c1ccc(Cc2ccc(N(C)C)cc2)cc1 | inactive | – |
| COc1ccc(-n2nc(C(F)F)cc2-c2ccc(S(C)=O)cc2)cc1 (stereo not given) | inactive | – |
| O=C(CCCCCCCCc1cccnc1)N1CCC(C=C(c2ccccc2)c2ccccc2)CC1 | – | 27 µM (active) |
| Cn1c(=O)c2c(ncn2C)n(C)c1=O | inactive | – |
| CC(C)=CCCC(C)CCO (stereo not given) | inactive | – |
| O=C1CCCCCN1 | inactive | – |
| C1N2CN3CN1CN(C2)C3 | inactive | – |
| O=C(O)CC(O)C(=O)O (stereo not given) | inactive | – |
| CCCCCCCCCCCCc1ccccc1 | inactive | – |
| CCOCCO | inactive | – |
| O=C(NS(=O)(=O)/C=C/c1ccccc1)c1ccc(F)cc1Cl | inactive | – |
| CCOC(=O)CC(CC(=O)OCC)(OC(C)=O)C(=O)OCC | inactive | – |
| CCn1nc(Cc2ccccc2)cc1C1CCN(C[C@H]2C[C@H](N(C)[C@@H](C(=O)O)C(C)C)C[C@@H]2c2cccc(F)c2)CC1 | inactive | – |
| CC(=O)OCCC(C)C | inactive | – |
| COC(=O)c1c(Cl)c(Cl)c(C(=O)OC)c(Cl)c1Cl | inactive | – |
| On1ccccc1=S | inactive | – |
| CCc1cc(SCc2sc(-c3ccc(C(F)(F)F)cc3)nc2CN2CCN(c3ccc(OC)cc3)CC2)ccc1OCC(=O)O | – | 85.4 µM (active) |
